This passage reports MAPPIT interaction score results from the supplement of paper PMC10105736.

A number with no mark means an inactive call.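 The calls were made as follows: active = MAPPIT score above the 99th percentile of random reference set scores in the same batch; inactive = at or below it.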

Common to all, as to experiment: MAPPIT interaction score (arbitrary units); higher = stronger binary interaction signal, active = hit call of the paper
One experiment concerns the target CG15514. Conditions: MAPPIT configuration: N-N.
Another experiment addresses CG15529. Conditions: MAPPIT configuration: N-C; pair source set: screen_4.
For the next experiment, the target named is CG15482. Conditions: MAPPIT configuration: N-N; pair source set: screen_1.
In a further experiment the target is CG33096. Conditions: MAPPIT configuration: N-N; pair source set: Finley_Y2H.
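Also: HEK293T cells with Epo stimulation, STAT-responsive firefly luciferase reporter, fold induction versus unstimulated cells divided by the larger fold induction of two negative controls lacking either bait or prey.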

B1: Spt6 (protein)
chain: MAEFLDSEAEESEEEEELDVNERKRLKKLKAAVSDSSEEEEDDEERLREELKDLIDDNPIEEDDGSGYDSDGVGSGKKRKKHEDDDLDDRLEDDDYDLIEENLGVKVERRKRFKRLRRIHDNESDGEEQHVDEGLVREQIAEQLFDENDESIGHRSERSHREADDYDDVDTESDADDFIVDDNGRPIAEKKKKRRPIFTDASLQEGQDIFGVDFDYDDFSKYEEDDYEDDSEGDEYDEDLGVGDDTRVKKKKALKKKVVKKTIFDIYEPSELKRGHFTDMDNEIRKTDIPERMQLREVPVTPVPEGSDELDLEAEWIYKYAFCKHTVSEQEKPESREKMRKPPTTVNKIKQTLEFIRNQQLEVPFIAFYRKEYVKPELNIDDLWKVYYYDGIWCQLNERKRKLKVLFEKMRQFQLDTLCADTDQPVPDDVRLILDSDFERLADVQSMEELKDVHMYFLLNYSHELPRMQAEQRRKAIQERREAKARRQAAAAENGDDAAEAIVVPEPEDDDDPELIDYQLKQASNSSPYAVFRKAGICGFAKHFGLTPEQYAENLRDNYQRNEITQESIGPTELAKQYLSPRFMTTDEVIHAAKYVVARQLAQEPLLRKTMREVYFDRARINIRPTKNGMVLIDENSPVYSMKYVAKKPVSDLFGDQFIKLMMAEEEKLLEITFLEEFEGNACANGTPGDYVEESKALYQLDQFAKHVQEWNKLRAECVQLALQKWVIPDLIKELRSTLHEEAQQFVLRSCTGKLYKWLKVAPYKPQLPPDFGYEEWSTLRGIRVLGLAYDPDHSVAAFCAVTTVEGDISDYLRLPNILKRKNSYNLEEKAQKLADLRKLSDFIKMKKPHIVVIGAESRDAQNIQADIKEILHELETSEQFPPIEVEIIDNELAKIYANSKKGESDFKEYPPLLKQAASLARKMQDPLVEYSQLCDADDEILCLRYHPLQERVPREQLLEQLSLQFINRTSEVGLDINLMVQNSRTINLLQYICGLGPRKGQALLKLLKQSNQRLENRTQLVTVCHLGPRVFINCSGFIKIDTSSLGDSTEAYVEVLDGSRVHPETYEWARKMAIDAMEYDDEETNPAGALEEILESPERLKDLDLDAFAVELERQGFGSKSITLYDIRNELSCLYKDYRTPYTKPSAEELFDMLTKETPDSFYVGKCVTAMVTGFTYRRPQGDQLDSANPVRLDSNESWQCPFCHKDDFPELSEVWNHFDANACPGQPSGVRVRLENGLPGFIHIKNLSDRQVRNPEERVRVSQMIHVRIIKIDIDRFSVECSSRTADLKDVNNEWRPRRDNYYDYVTEEQDNRKVSDAKARALKRKIYARRVIAHPSFFNKSYAEVVAMLAEADQGEVALRPSSKSKDHLTATWKVADDIFQHIDVREEGKENDFSLGRSLWIGTEEFEDLDEIIARHIMPMALAARELIQYKYYKPNMVTGDENERDVMEKLLREEKANDPKKIHYFFTASRAMPGKFLLSYLPKTKVRHEYVTVMPEGYRFRGQIFDTVNSLLRWFKEHWLDPTATPASASASNLTPLHLMRPPPTISSSSQTSLGPQAPYSVTGSVTGGTPRSGISSAVGGGGSSAYSITQSITGYGTSGSSAPGAGVSSSHYGSSSTPSFGAINTPYTPSGQTPFMTPYTPHASQTPRYGHNVPSPSSQSSSSQRHHYGSSSGTGSTPRYHDMGGGGGGGVGGGGGSNAYSMQPHHQQRAKENLDWQLANDAWARRRPQQHQSHQSYHAQQQHHHSQQQPHMGMSMNMGITMSLGRGTGGGGGGGYGSTPVNDYSTGGGHNRGMSSKASVRSTPRTNASPHSMNLGDATPLYDEN
As for B1, the MAPPIT interaction score is 2.16 in the experiment with CG15514 (pair source set: screen_1) and 1.63 with CG15514 (pair source set: screen_2).

B2: CG3817 (protein)
chain: MALLTEKRVKKTHAPASDSSPEESDSEGSQNSASEAEGNAGWADSIQKVLKTTKPKTQKKTVLARAKKSQAAVRFQKDAANKKPGFDFEIEKADVKEEDEGDNHEDEKPQASALDATLTKQQRKNVPLQLRVKPSFRDMERERTLRKVATRGVVQFFNAVRIQQKDLQQQLEEAGPLDSRQDAVLNNINKRKFLDVLMSGKRAKSTPVDNAVKKEEQETDDDDEDKGSSGKKKSEWSVLREDFMTNKKIKHWDEEDDDEEGHNDEADDSDYDDGEE
Regarding B2, the MAPPIT interaction score in the experiment with CG15529 was 1.02.

B3: trbd (protein)
chain: MCDTKDDAQKWKCETCTYENYPSSLKCTMCQASKPLLNEDIFRLSPAQESCTVAEEAAAVEVAVMSPTPSSTCYSLQPQSQARQSNVADSEKWPCKVCTYLNWPRSLRCVQCCTKRGGEAIERGKKDMDNEADGDRAGEALQALRISGSEENLANKPVQLIGATASHRLSLSRGIDDATHLNNLANASHNQSQSQHRQPVLQQQMQLQLQPQQQRESSSSAAVPPQQQKQCYVSKWACNSCTYENWPRSIKCSMCGKTREREISGSQNDLHASSSLNSQEENQQQLQQPNVDTVSVNNSFNKKHIYQLGSSETINNCDTLQERQERRQRQIRRQVDWQWLNACLGVVENNYSAVEAYLSCGGNPARSLTSTEIAALNRNSAFDVGHTLIHLAIRFHREEMLPMLLDQISGSGPGIKRVPSYVAPDLAADIRRHFANTLRLRKSGLPCHYVQKHATFALPAEIEELPIPIQEQLYDELLDRDAQKQLETPPPALNWSLEITARLSSRMFVLWNRSAGDCLLDSAMQATWGVFDRDNILRRALADTLHQCGHVFFTRWKEYEMLQASMLHFTLEDSQFEEDWSTLLSLAGQPGSSLEQLHIFALAHILRRPIIVYGVKYVKSFRGEDIGYARFEGVYLPLFWDQNFCTKSPIALGYTRGHFSALVPMEPFTRIDGRRDDVEDVTYLPLMDCELKLLPIHFLTQSEVGNEESMMRQWLDVCVTDGGLLVAQQKLSKRPLLVAQMLEEWLNHYRRIAQVITAPFIRRPQITHYSSDGDSDEE
On to B3, for which the values for the MAPPIT interaction score with CG15482 and in the experiment with CG33096 were -0.138 and 0.0624, respectively.
